Measured values published in PubChem BioAssay (NCATS).
Active and inactive are the calls of the source.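 How the source made its calls: active means compounds whose dose series gives a full or clear partial fitted curve of increased nuclear translocation; inconclusive means weak partial curve or effect only at the top dose; inactive means no dose-dependent translocation response.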

What follows are compounds tested against Glucocorticoid receptor (Homo sapiens) (UniProt P04150) (assay: GR-GFP Redistribution (AID 450)). Conditions: U2OS GR-GFP nuclear translocation, laser cytometry, 2 h.
Text: NIH Molecular Libraries Screening Centers Network [MLSCN]
NIH Chemical Genomics Center [NCGC]
The glucocorticoid receptor (GR) Redistribution assay (BioImage) enables the visualization of GR cytoplasmic to nuclear translocation by the use of a GR-GFP fusion. GR is normally cytosolic, however ligands such as dexamethasone, cause nuclear translocation where the protein binds to response elements and interacts with various co-factors to modulate transcription. Because both functional agonists and antagonists can induce nuclear translocation, this assay can detect ligands regardless of their effects on gene expression. GR-GFP expressing U20S cells were used here. Dexamethasone was the positive control for translocation and data normalization. Detection of nuclear translocation was performed in 1536-well plates using the Acumen laser scanning plate cytometer (TTP LabTech). Validation of this assay and a detailed protocol have been described.
NCGC Assay Protocol Summary:
GR-GFP U2OS cells were maintained in DMEM with Glutamax and high glucose, 1% v/v penicillin-streptomycin, and 0.5 mg/mL Geneticin. For cell culture, 10% […] fetal bovine serum (FBS) was used (Invitrogen #26140-079). For cell plating 10% dextran, charcoal-stripped FBS (Hyclone SH30068.03) was used. U2OS cells were trypsin treated, suspended in medium, and passed through a 40 um basket filter. The cells were seeded at 600 cells/5 uL/well into clear-bottom black sided 1536-well plates and incubated for approximately 20 hrs, 37degC, 5%, CO2 in a tissue culture incubator. Twenty-three nL of compound was delivered by pin tool and the plates were incubated as above for 2 hrs. The compounds were tested as a 7-point titration ranging from 46 uM to 0.6 nM. The cells were fixed using the Kalypsys Washer/Dispenser station. The fixing protocol involved aspiration of the cell media, addition of 6 uL/well of PBS, aspiration of PBS, addition of 5uL/well of 100% methanol, aspiration of methanol, and addition of 3 uL/well PBS with 1.5 uM propidium iodide (PI). The plates were read by the Acumen Explorer using a 1 x 8 um scan of the whole well area. PI fluorescence triggered the collection of PI and GFP signals. A nuclei population was defined by a 10 to 100 um width and depth filter that eliminated small and large fluorescent particles. Two subpopulations of nuclei were then defined by peak intensity of GFP fluorescence to obtain translocated and untranslocated objects. The number of translocated objects was used for data normalization.
Keywords: NIH Roadmap, MLSCN, MLI, MLSMR, sOGT, qHTS, NCGC
Potency means the concentration at half of the fitted maximal effect.

Sequence of Glucocorticoid receptor (Homo sapiens) (P04150 whole entry, looked up): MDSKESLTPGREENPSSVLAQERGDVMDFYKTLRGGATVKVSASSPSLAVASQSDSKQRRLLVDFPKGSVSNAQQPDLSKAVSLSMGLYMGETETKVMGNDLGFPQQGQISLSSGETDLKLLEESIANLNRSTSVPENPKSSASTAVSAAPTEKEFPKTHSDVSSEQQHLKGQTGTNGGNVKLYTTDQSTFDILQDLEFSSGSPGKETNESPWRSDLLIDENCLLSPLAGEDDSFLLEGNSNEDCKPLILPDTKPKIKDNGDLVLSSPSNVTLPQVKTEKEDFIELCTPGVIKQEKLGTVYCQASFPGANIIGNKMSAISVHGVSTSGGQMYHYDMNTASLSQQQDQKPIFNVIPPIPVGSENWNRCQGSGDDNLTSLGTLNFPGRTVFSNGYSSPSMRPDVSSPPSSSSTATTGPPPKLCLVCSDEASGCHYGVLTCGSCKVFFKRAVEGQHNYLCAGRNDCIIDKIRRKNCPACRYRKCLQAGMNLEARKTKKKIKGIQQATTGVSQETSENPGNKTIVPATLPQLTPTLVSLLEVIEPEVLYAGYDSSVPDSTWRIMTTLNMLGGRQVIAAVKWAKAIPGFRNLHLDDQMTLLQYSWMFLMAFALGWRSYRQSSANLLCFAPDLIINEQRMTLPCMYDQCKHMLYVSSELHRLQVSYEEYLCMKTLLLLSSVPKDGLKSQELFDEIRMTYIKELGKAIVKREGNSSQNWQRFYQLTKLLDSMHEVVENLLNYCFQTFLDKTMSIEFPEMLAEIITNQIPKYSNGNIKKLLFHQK

Potency, active:
CCN(CC)c1ccc2cc(-c3nnc(-c4ccncc4)o3)c(=O)oc2c1 3.51 µM

Potency, inactive:
COc1ccccc1CNc1ccnc(-c2cccc(NS(C)(=O)=O)c2)n1 > 46 µM, COc1ccccc1-c1nc(Nc2ccncc2)c2ccccc2n1 > 46 µM, COc1ncc2nc(-c3cccs3)c(=O)n(CCC#N)c2n1 > 9.22 µM, COc1cccc(-c2nc(NCCN3CCOCC3)c3ccccc3n2)c1 > 46 µM, O=S(=O)(O)C1CCNCC1 > 46 µM, COc1cccc(-c2nc(NCc3cccnc3)c3ccccc3n2)c1 > 46 µM, COc1cccc(Cn2c(=O)c(CCc3ccccc3)nc3cnc(N4CCN(C)CC4)nc32)c1 > 9.22 µM, Cc1cnc(CNc2ncnc3ccc(-c4ccc(N(C)C)cc4)cc23)cn1 > 46 µM, COc1ccc(CNc2nc(-c3cccnc3)nc3ccccc23)c(OC)c1 > 46 µM, CCCCN1CCC(COC(=O)c2cc(Cl)c(N)c3c2OCCO3)CC1 > 46 µM, COc1cccc(Nc2ncc3ncc(=O)n(Cc4ccc(F)cc4)c3n2)c1 > 9.22 µM, COc1ncc2nc(-c3ccccc3)c(=O)n(CCc3ccccc3)c2n1 > 9.22 µM, CN(C)c1ncc2nc(CCc3ccccc3)c(=O)n(-c3ccccc3)c2n1 > 9.22 µM, Cn1c(=O)c(-c2ccccc2)nc2cnc(N3CCOCC3)nc21 > 9.22 µM, COc1ccc(Oc2ncc3nc(-c4cc(F)cc(F)c4)c(=O)n(C4CC4)c3n2)cc1 > 9.22 µM, COc1cccc(-c2cncnc2NCc2ccccc2OC)c1 > 46 µM, CN1CCN(c2ncc3nc(-c4cn(C)c5ccccc45)c(=O)n(C[C@H]4CCCO4)c3n2)CC1 > 46 µM, COCCn1c(=O)c(-c2cccc(C#N)c2)nc2cnc(OCc3ccccc3)nc21 > 9.22 µM, COCCn1c(=O)c(CCc2ccccc2)nc2cncnc21 > 9.22 µM, N#CCCn1c(=O)c(-c2ccc(Cl)cc2)nc2cnc(N3CCOCC3)nc21 > 9.22 µM, COc1cccc(Cn2c(=O)c(CCc3ccccc3)nc3cnc(N(C)C)nc32)c1 > 9.22 µM, O=c1c(-c2cccc(F)c2)nc2cncnc2n1Cc1ccc(F)cc1 > 9.22 µM, COC(=O)c1cc(Br)c(=O)n(Cc2ccc3c(c2)OCO3)c1 > 20.6 µM, COc1cccc(Cn2c(=O)cnc3cnc(Nc4cccc(OC)c4)nc32)c1 > 9.22 µM, CCNc1ncc2ncc(=O)n(Cc3cccc(OC)c3)c2n1 > 9.22 µM, COCCn1c(=O)c(-c2ccc(F)cc2)nc2cnc(Oc3ccccc3)nc21 > 9.22 µM, COc1ccccc1CNc1cc(-c2cccnc2)ncn1 > 46 µM, COc1ccc2[nH]cc(CCNc3ncnc4ccc(-c5ccoc5)cc34)c2c1 > 46 µM, COc1ccccc1CNc1ncnc2ccc(-c3cccc(NS(C)(=O)=O)c3)cc12 > 46 µM, COCCn1c(=O)c(-c2ccc(F)cc2)nc2cnc(Nc3cccc(OC)c3)nc21 > 9.22 µM, COc1ccccc1CNc1ncncc1-c1ccc2c(c1)OCO2 > 46 µM, COc1ccc2[nH]cc(CCNc3ncnc4ccc(-c5cccc(C#N)c5)cc34)c2c1 > 46 µM, CN(Cc1ccco1)c1cc(-c2ccc3c(c2)OCO3)ncn1 > 46 µM, CN(C)c1nc(-c2ccc3c(c2)OCO3)nc2ccccc12 > 46 µM, CN(Cc1ccco1)c1nc(-c2cccnc2)nc2ccccc12 > 46 µM, Cc1ccccc1-c1ccc2ncnc(NCCN3CCOCC3)c2c1 > 46 µM, CN(C)c1ccc(-c2nccc(NCc3cccs3)n2)cc1 > 46 µM, COc1ccccc1CNc1nc(-c2ccc(C(=O)N(C)C)cc2)nc2ccccc12 > 46 µM, CN1CCN(c2nc(-c3cccnc3)nc3ccccc23)CC1 > 46 µM
